Source: PubChem BioAssay AID624404 (Broad Institute, 2012)
About 710 (39%) of roughly 1,800 compounds were called active. Not shown: some 28% with an inconclusive outcome.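 Rule for the calls: active = luciferase signal rise whose fitted curve crosses a set activity limit at or below the top valid tested dose; inconclusive = flat fit with 30 to 70% rise, or poor fit; inactive = signal falling, flat within 30%, or crossing above top dose.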 Not all results are given here. Results with a measured potency or affinity are listed apart.

Experiment: luciferase activators in glycosylation-insensitive reporter cells, dose response, counter-screen for N-linked glycosylation inhibitor project, D54 LucT cells, luminescence, cherry pick (AID 624404);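 note: 0% = median neutral control signal and 100% = twice that signal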
Conditions: D54 LucT luciferase reporter counterscreen, 24 h; series mostly up to 19.5 µM; activity increase (luciferase signal): at the top concentration

Structure (SMILES) | activity increase (luciferase signal)
Cc1ccc(C)c(N2CCN(S(=O)(=O)c3ccc(-c4ccc(=O)[nH]n4)o3)CC2)c1 | 13.6% (inactive)
CC1(C(=O)NCc2cccs2)Cc2c(-c3ccc(C(N)=O)cc3)ccnc2O1 (centres undefined) | 13.2% (inactive)
CC(=O)c1cccc(-c2ccnc3c2CC(C(=O)NCc2cccs2)O3)c1 (centres undefined) | 31.3% (inactive)
CC(=O)Nc1cccc(-c2ccnc3c2CC(C(=O)NCc2ccc(F)c(F)c2)O3)c1 (centres undefined) | 4.2% (inactive)
Cc1ccc(CNC(=O)Cc2ccc(-n3c(=O)[nH]c4ccsc4c3=O)cc2)cc1 | -2.38% (inactive)
COc1cc(C2CC(=O)Nc3cc(C)c(C)cc32)cc(OC)c1OC (centres undefined) | 37.1% (inactive)
CN1CCN(C(c2ccc(Br)cc2)c2cc(Cl)c3cccnc3c2O)CC1 (centres undefined) | 97.6% (inactive)
COc1ccc2noc3c2c1C(=O)c1ccccc1-3 | 29.6% (inactive)
CN(C)CCNc1ccc2nnn3c4ccc(O)cc4c(=O)c1c23 | -11.4% (inactive)
COc1cc(C)c2sc3ccccc3c(=O)c2c1NCCN(C)C | -86.3% (inactive)
CCN(CC)CCCNc1ccc2ncn3c4ccc(O)cc4c(=O)c1c23 | -16.4% (inactive)
COc1ccc2sc3cccc(NCCN(C)C)c3c(=O)c2c1 | 102% (inactive)
COc1ccc(-n2c(C)cc(C(=O)CCl)c2C)cc1 | -1.73% (inactive)
c1ccc2sc(Sc3ncnc4sccc34)nc2c1 | 2.04% (inactive)
COc1ccc2c(C)nc(Nc3nc(-c4ccccc4)cc(=O)[nH]3)nc2c1 | -0.912% [at 5 µM] (inactive)
O=C(NCc1cccs1)C1CC(c2ccc(Cl)c(Cl)c2)=NO1 (centres undefined) | 27.1% (inactive)
COc1cc(OC)c(C2=NOC(C(=O)NCc3cccs3)C2)cc1Cl (centres undefined) | 35.5% (inactive)
COc1ccc(C2=NOC(C(=O)NCc3ccco3)C2)cc1OC (centres undefined) | 31.1% (inactive)
Cn1c(SCC(=O)c2ccccc2)ncc(C(=O)Nc2ccc(F)cc2)c1=O | 99.3% (inactive)
CC(=O)c1cccc(NC(=O)CSc2ncc(C(=O)Nc3ccccc3)c(=O)n2C)c1 | -6.67% (inactive)
CCn1cc2nc(SCC(=O)Nc3ccc(OC)cc3OC)n(Cc3ccc(OC)cc3)c(=O)c2n1 | -4.92% (inactive)
COc1ccc(CN(C)c2ncnc3sccc23)c(OC)c1OC | 7.71% (inactive)

Structure (SMILES) | activity increase (luciferase signal)
Cc1ccc(/C=N/NC(=O)c2c(C)nc3ccc(Br)cn23)cc1 | 37.3% (inactive)
NC(N)=N/N=C/c1ccc2cccc(OCc3ccccc3)c2n1 | 20.1% (inactive)
O=C(N/N=C/c1cccnc1)c1cc(-c2ccc(Br)cc2)nc2ccccc12 | 24.2% (inactive)
Cc1ccc(/C=N/NC(=O)CCn2nc(C)cc2C)c(C)c1 | 21.3% (inactive)
Brc1ccc(CSc2ccc3nnc(-c4cccnc4)n3n2)cc1 | -12.3% (inactive)
Cc1ccccc1OCCc1c(C)[nH]c(=S)[nH]c1=O | 24.5% (inactive)
CCN1Cc2c(/C=C/c3ccccc3)nc3ccc(OC)cc3c2N(c2cccc(Cl)c2)C1 | -74.9% (inactive)
COc1cc2nc(NC(=O)c3ccccc3)sc(=O)c2cc1OC | -3.32% (inactive)
O=C(Nc1nc2ccccc2c(=O)s1)c1ccco1 | 5.88% (inactive)
Cc1ccc(C(=O)NC(=C(Cl)Cl)S(=O)(=O)c2ccc(C)cc2)cc1 | 36% (inactive)
CC(=O)N(C1=C(Cl)C(=O)c2ccccc2C1=O)C1CCCCC1 | -63.8% (inactive)
COc1ccccc1OCC(=O)NNC(=O)c1ccoc1C | 17.5% (inactive)
COc1cc2cc(C(c3nnnn3C(C)(C)C)N3CCc4ccccc4C3)c(=O)[nH]c2cc1OC (centres undefined) | -3.46% (inactive)
CC(=O)c1ccc(Oc2cc(C)nc(-n3nc(C)cc3C)n2)cc1 | -4.49% (inactive)
Cc1cc(Nc2cc(Cl)cc(Cl)c2)nc(N)n1 | 13.1% (inactive)
CCN1/C(=C/c2ccc3ccccc3[n+]2CC)C=Cc2ccccc21 | -66.4% (inactive)
CCCCCCCCCCn1c2c(c(=N)c3c1CCC3)CCC2 | -66.6% (inactive)
COc1ccc2cc(C)c3nnc(SCC(=O)Nc4nc(-c5ccc(F)cc5)cs4)n3c2c1 | -2.8% (inactive)
COCCN(C(=O)CCl)C(C(=O)NC1CCCCC1)c1ccccc1C (centres undefined) | -53.2% (inactive)
COc1ccc(C(C)(O)c2nc(-c3ccc(F)cc3OC)cs2)cc1 (centres undefined) | 35.5% (inactive)
Nc1cccc2c1C(=O)N(C(=O)/C=C/c1ccc(F)cc1)C2=O | 26.8% (inactive)
CC(=O)Cn1ncc(Br)c(Br)c1=O | 67.2% (inactive)

Structure (SMILES) | activity increase (luciferase signal)
Cn1c(Cl)cnc1C1CC(=O)c2cc(Cl)ccc2O1 (centres undefined) | -14.5% (inactive)
O=C(N/N=C\C=C\c1ccc([N+](=O)[O-])o1)c1cccs1 | 46.4% (inactive)
Cc1c(C(=O)Nc2ccc3oc(-c4cccnc4)nc3c2)oc2ccccc12 | -6.21% (inactive)
O=C(Nc1ccc(-c2nc3cc(NC(=O)c4cccs4)ccc3o2)cc1)c1cccs1 | -4.38% (inactive)
O=C(Nc1ccc(N2CCCC2)c(Cl)c1)c1ccc([N+](=O)[O-])o1 | 27.7% (inactive)
O=C(NCc1ccccc1)C(=O)NCC1COc2ccccc2O1 (centres undefined) | 61.5% (inactive)
CN=c1sc(C(=O)Nc2cccc(Cl)c2)cc(=O)n1C | 16% (inactive)
O=C(CN1C(=O)/C(=C\c2ccc(F)cc2)Oc2ccccc21)N1CCN(c2ccccn2)CC1 | 14.4% (inactive)
O=C1CCCC2=C1C(c1ccc(Cl)cc1)n1c(s/c(=C\c3ccc4ccncc4c3)c1=O)=N2 (centres undefined) | -24.9% (inactive)
COc1cccc(-n2c(SCC(=O)NC3CCCCC3)nc3n[nH]c(C)c3c2=N)c1 | 4.88% (inactive)
COc1ccc(C(=O)/C=C\c2ccc(NC(=O)c3cccs3)cc2)cc1 | 35.6% (inactive)
O=C1CCCN1CCCNc1nc(NCc2ccccc2)nc2ccsc12 | 28.6% (inactive)
Cc1ccsc1CNc1ncnc2ccc(-c3c(C)noc3C)cc12 | -1.47% (inactive)
COc1ccc(C(=O)c2cc([N+](=O)[O-])ccc2N2CCN(C)CC2)cc1 | -3.34% (inactive)
CN(C)c1ccc(/C=C/C(=O)c2ccc(C(C)(C)C)cc2)cc1[N+](=O)[O-] | 13% (inactive)
CCOc1cc(/C=C/C(=O)c2ccc3c(c2)OCCO3)ccc1OCC(=O)N(C)C | 31.7% (inactive)
COc1cc(/C=C/C(=O)c2ccc3c(c2)OCCO3)cc(OC)c1OC | -9.8% (inactive)
COC(=O)C(=Cc1ccc(-c2ccsc2C(=O)OC)o1)C(=O)OC | 47% (inactive)
O=c1c2ccccc2sc2c(CO)ccc(NCCN3CCCCC3)c12 | 11.3% (inactive)
Cc1ccc2cc3c(N)c4c(C)ccc(C)c4nc3nc2c1 | 29.4% (inactive)
CC1=Nc2cc(C(=O)NCC3CCCO3)ccc2Sc2ccc(Br)cc21 (centres undefined) | 6.05% (inactive)
CCC1=Nc2cc(C(=O)NCc3ccco3)ccc2Sc2ccc(Cl)cc21 | -3.98% (inactive)

Structure (SMILES) | activity increase (luciferase signal)
O=C(/C=C/c1ccc([N+](=O)[O-])cc1)/C=C/c1ccco1 | 6.1% (inactive)
CC(NC(=O)c1cccc2ccccc12)c1ccc2c(c1)CCCC2 (centres undefined) | 22.9% (inactive)
CCOc1ccc2[nH]c(=O)c(CN(Cc3ccc(F)cc3)C(=O)c3ccco3)cc2c1 | 28.1% (inactive)
COc1cc2cc(/C=C/C(=O)c3ccco3)c(Cl)nc2cc1OC | -17.6% (inactive)
O=C(Oc1c(Cl)cc(Cl)c2cccnc12)c1ccco1 | -31.1% (inactive)
CN(C)c1ccc(CNC(=O)C2(C)Cc3c(-c4ccc5c(c4)OCO5)ccnc3O2)cc1 (centres undefined) | 37% (inactive)
CC1=C([N+](=O)[O-])C(c2ccccc2)C2=C(N1)c1ccccc1C2=O (centres undefined) | 10.1% (inactive)
CCCCCCCCn1c2c(c(=N)c3c1CCC3)CCCC2 | -57.8% (inactive)
COc1cc(/C=N\NC(=O)c2sc(N)nc2C)cc(OC)c1OC | 15.9% (inactive)
C#CC[N+](C)(C)CCCCCCCCCCCC | 37.5% (inactive)
CCc1ccc(Nc2n[n+](-c3ccccc3)c(-c3ccc(N(CC)CC)cc3)s2)cc1 | -3.22% (inactive)
CN(Cc1ccc(Cl)s1)C(=O)CCl | 1.46% (inactive)
COC(=O)CNC(c1ccccc1)c1cc(Br)ccc1NC(=O)CCN1CCOCC1 (centres undefined) | 8.3% (inactive)
NS(=O)(=O)c1cc(C(=O)NCCOc2ccccc2)c(Cl)cc1Cl | 43.3% (inactive)
COc1cc(/C=C/C(=O)c2ccc(Cl)s2)cc(OC)c1O | 3.5% (inactive)
COc1ccc(C=CC(=O)c2ccc(OC)c(OC)c2O)cc1OC | 14.6% (inactive)
COc1ccc(OC(=O)N2C/C(=C/c3ccccc3)C(=O)/C(=C\c3ccccc3)C2)cc1 | -32.7% (inactive)
COc1ccc(/C=C/C(=O)c2ccc3c4c(cccc24)CC3)cc1 | 8.97% (inactive)
O=CC1=C(c2ccccc2)Oc2ccccc2O1 | -21% (inactive)
Nc1nonc1-c1nc2ccccc2n1Cc1ccccc1 | 30% (inactive)
Cc1noc2ncnc(Sc3ccc(Br)cc3)c12 | 15.6% (inactive)
COc1ccc(C=CC(=O)c2c(OC)cc(OC)c(OC)c2O)cc1 | -20.6% (inactive)

Structure (SMILES) | activity increase (luciferase signal)
COc1cc(O)c(C(=O)/C=C/c2ccccc2)c(OC)c1 | 49% (inactive)
CCOC(=O)C(=Cc1ccc(-c2ccsc2C(=O)OC)o1)C(=O)OCC | 24.1% (inactive)
Oc1cc(NCc2ccc(Cl)cc2)cc2cccnc12 | -33.2% (inactive)
COc1cc(CNc2ccc(O)cc2)cc(Br)c1OCc1ccccc1 | 23.2% (inactive)
CC(=O)n1cc(/C=N/NC(=O)c2sc(C)nc2C)c2ccccc21 | 65.5% (inactive)
CCOc1ccc(-n2c(C)cc(C(=O)CCl)c2C)cc1 | -6.33% (inactive)
COc1ccc(Nc2c3ccccc3nc3ccccc23)cc1 | -37.8% (inactive)
COCCOC(=O)c1[nH]c2c(c1C)C(=O)CC(c1ccco1)C2 (centres undefined) | 34.5% (inactive)
CN(C)CCCNc1cc(-c2ccccc2)nc2cc(-c3cccc(F)c3)nn12 | 28.9% (inactive)
CCCCCC[n+]1ccccc1/C=C/c1ccc(N(C)C)cc1 | -64.3% (inactive)
CCN(CC)S(=O)(=O)c1ccc(-c2nnc(SCC(=O)N3CCc4ccccc43)o2)cc1 | 39% (inactive)
Cc1ccc(Oc2ccc(S(=O)(=O)N3CCOCC3)cc2C(N)=O)c(-n2nc3ccccc3n2)c1 | -17.3% (inactive)
O=C(c1ccc(Cl)cc1)C(CN1CCCCC1)c1ccccc1 (centres undefined) | -90.7% (inactive)
Nc1ccc2nc(-c3ccccc3)c(-c3ccccc3)nc2c1 | 4.94% (inactive)
O=S(=O)(Nc1cccc2cccnc12)c1ccc(S(=O)(=O)N2CCCC2)cc1 | -5.43% (inactive)
COc1ccc2nc3c(cc2c1)c(NC(=O)CC(C)C)nn3CC(C)C | -23.4% (inactive)
O=C(Nc1c2ccccc2nc2ccccc12)C(Cl)(Cl)Cl | 41.3% (inactive)
CN1CC(=O)N2C(c3ccc(Cl)cc3)c3[nH]c4ccccc4c3C[C@H]2C1=O (some centres undefined) | 11.1% (inactive)
COc1ccc(Cn2c(=O)c3[nH]cnc3n(-c3ccccc3C)c2=O)cc1 | 14.1% (inactive)
Cc1cc(-n2c(SCC(=O)NCCC3=CCCCC3)nc3n[nH]c(C)c3c2=N)ccc1Cl | 12.7% (inactive)
CCN(CC)CCCNC(=O)CSc1c2c(nc3cc(Cl)ccc13)CCCC2 | -21.6% (inactive)
